{"source": "ChEMBL document CHEMBL3988442", "about": "“University of Dundee, Small-Polar-MMV Screening Library” (2021)", "note": "In all, about 48,000 compounds went through this assay and about 13,000 (27%) showed an effect of 50% or more. The list shows a part of the results.", "data": [{"tested_on": "Wolbachia pipientis", "test": "Anti-Wolbachia Cell-Based Screen", "assay_type": "functional", "design": "scale not given: in the data most compounds retested in dose-response had high values", "conditions": "5 µM", "units": {"Percent Effect": "%"}, "values": [{"smiles": "CC(=O)Nc1cc(CN(C)C)ccc1C", "Percent Effect": -5.311}, {"smiles": "Cc1cc(CN(CCO)c2ccccc2)on1", "Percent Effect": -2.201}, {"smiles": "CNCC[C@H]1CC(C)(C)Oc2ccc(OC)cc21", "Percent Effect": 108.6}, {"smiles": "COCC1c2nnn(CC3CC3)c2CCN1C(=O)Cc1cccs1", "note": "(stereo unspecified)", "Percent Effect": 9.028}, {"smiles": "COCC1CN(C(=O)c2ccco2)Cc2nccn2C1", "note": "(stereo unspecified)", "Percent Effect": 4.87}, {"smiles": "CCCC1(CO)CCCN(c2ncccc2F)C1", "note": "(stereo unspecified)", "Percent Effect": -3.484}, {"smiles": "CC(C)(O)CN1CCN(C(=O)COC2CCCC2)CC1", "Percent Effect": -11.71}, {"smiles": "COCCS(=O)(=O)N1CCN(c2cccc(O)c2)CC1", "Percent Effect": 9.959}, {"smiles": "CCCc1nnc(N2CCC(N3CCCCCC3)CC2)o1", "Percent Effect": 12.1}, {"smiles": "CCCSc1ncccc1C(=O)NCc1ccc(S(N)(=O)=O)cc1", "Percent Effect": 120.7}, {"smiles": "CC(Cc1ccco1)NC(=O)Nc1ccc(S(C)(=O)=O)nc1", "note": "(stereo unspecified)", "Percent Effect": -6.327}, {"smiles": "Cc1noc(C)c1CNS(=O)(=O)N(C)Cc1ccccc1Br", "Percent Effect": -0.1877}, {"smiles": "CCCc1nc(CN2CCc3c(ncn3C3CC3)C2)cs1", "Percent Effect": 72.74}, {"smiles": "Cc1c[nH]nc1C1CCCN(C(=O)c2c(C)noc2C)C1", "note": "(stereo unspecified)", "Percent Effect": 107}, {"smiles": "COc1cccc(N2CCC(N3CCOC(C(F)(F)F)C3)CC2)c1", "note": "(stereo unspecified)", "Percent Effect": 11}, {"smiles": "CCN1CCCC12CCN(C(=O)c1ccsc1)CC2.O=C(O)C(F)(F)F", "Percent Effect": -19.39}, {"smiles": "O=C(O)C(F)(F)F.O=C([C@H]1CN(CCc2ccccc2)C[C@H]2OCC[C@@H]12)N1CCCO1", "Percent Effect": -7.584}, {"smiles": "CNC(=O)CN1CCC(NC2CSCCc3ccccc32)CC1", "note": "(stereo unspecified)", "Percent Effect": 0.2819}, {"smiles": "CC(C(=O)NCC1CCCCC1)S(=O)(=O)Cc1csc(-c2cccs2)n1", "note": "(stereo unspecified)", "Percent Effect": -22.28}, {"smiles": "Cc1cc(CNc2ccc(C(F)(F)F)cc2)no1", "Percent Effect": 98.51}, {"smiles": "Cc1ccc(C(=O)N2CCc3c(CNS(C)(=O)=O)cncc3C2)o1.Cl", "Percent Effect": -12.96}, {"smiles": "CCN(C(=O)c1cccc2c1OCO2)c1ccccc1", "Percent Effect": -1.465}, {"smiles": "O=C(O)C(F)(F)F.O=C(O)C(F)(F)F.c1csc(CN2CCC3(CC2)CCN(CC2CCOCC2)C3)n1", "Percent Effect": -8.285}, {"smiles": "OCC1N(Cc2ccc(F)cc2)[C@H]2CC[C@]1(O)CC2", "note": "(stereo partly specified)", "Percent Effect": 104.7}, {"smiles": "O=C(c1ccnnc1)N1C[C@@H](OCC2CCCC2)[C@H]2OCCC[C@H]21", "Percent Effect": -2.599}, {"smiles": "CCC(NS(=O)(=O)c1ccc(C(=O)NC2CC2)cc1)c1cnn(C)c1", "note": "(stereo unspecified)", "Percent Effect": 100.7}, {"smiles": "Cc1nc(C)n(C2CCCN(C(=O)c3ccc(N(C)C)nn3)C2)n1", "note": "(stereo unspecified)", "Percent Effect": -4.997}, {"smiles": "CC(C)CS(=O)(=O)N1C[C@H]2C[C@H](C(=O)NCc3ccccc3)[C@@H](C1)O2", "Percent Effect": 6.255}, {"smiles": "CC(CC(=O)NCCS(N)(=O)=O)C1CCCCC1", "note": "(stereo unspecified)", "Percent Effect": 93.71}, {"smiles": "Cc1cnn(CC2CCCN2CC(=O)N(C)Cc2ccc(C)o2)c1", "note": "(stereo unspecified)", "Percent Effect": 15.94}, {"smiles": "CS(=O)(=O)N1CCO[C@@H]2CN(C(=O)Cc3cccs3)CC[C@@H]2C1", "Percent Effect": 99.33}, {"smiles": "Cn1nc(CN2CCCC2)c2c1CN(C(=O)c1ccc[nH]1)CC2", "Percent Effect": -10.94}, {"smiles": "CC(C)c1nnc2n1CCN(C(=O)CN1Cc3ccccc3C1=O)C2", "Percent Effect": -9.252}, {"smiles": "COCCCS(=O)(=O)N1CCN(c2cccc(O)c2)CC1", "Percent Effect": -6.016}, {"smiles": "COc1ccc(CC(=O)N2C[C@@H]3COC[C@]3(CN(C)C)C2)cc1.O=C(O)C(F)(F)F", "Percent Effect": 1.592}, {"smiles": "CC1(C)CNC(=O)c2nc(-c3nnn[nH]3)[nH]c2C1", "Percent Effect": 23.12}, {"smiles": "CC(C)Cc1noc(CN(C)C2CCS(=O)(=O)C2)n1", "note": "(stereo unspecified)", "Percent Effect": -20.93}, {"smiles": "CC1=C(C#N)C(=O)NC(=O)/C1=C\\c1c(C)nn(-c2ccccc2)c1O", "Percent Effect": 95.98}, {"smiles": "O=C(c1cncc(N2CCCC3(CCNCC3)CC2)n1)N1CCCCC1", "Percent Effect": 3.422}, {"smiles": "CN1C(=O)C(c2cccnc2)CC12CCN(C(=O)c1cccn1C)CC2", "note": "(stereo unspecified)", "Percent Effect": -11.09}, {"smiles": "Cn1ccc(CN2CCC3(CC2)CC(Nc2ccccn2)CO3)n1.O=C(O)C(F)(F)F", "note": "(stereo unspecified)", "Percent Effect": -6.155}, {"smiles": "Cc1cc(C)n(CCN2CCOC(CNc3cccnn3)C2)n1", "note": "(stereo unspecified)", "Percent Effect": 103.1}, {"smiles": "OCCNc1cc(-c2ccncc2)ncn1", "Percent Effect": 123.3}, {"smiles": "O=C(O)C(F)(F)F.O=C(c1ccoc1)N1CCC2(CCC(=O)N2Cc2ccncc2)CC1", "Percent Effect": 2.988}, {"smiles": "CCCNC(=O)c1cc2c(nc1O)CCC(C)C2", "note": "(stereo unspecified)", "Percent Effect": 4.186}, {"smiles": "COc1cc(CN2CC[C@@H](N3CCCCCC3)[C@H](O)C2)cc(Cl)c1OC", "Percent Effect": 100.3}, {"smiles": "O=C(c1ccc(-n2cccn2)cc1Cl)N1CCCC(O)(CO)C1", "note": "(stereo unspecified)", "Percent Effect": -12.88}, {"smiles": "Cc1cnc(CNc2c(F)cccc2-n2cccn2)o1", "Percent Effect": -16.45}, {"smiles": "CCC1CN(CC(=O)NCc2ccco2)CCO1", "note": "(stereo unspecified)", "Percent Effect": -17.78}, {"smiles": "Cc1cnc(CNc2ccc(C(=O)NCc3ccco3)cc2C)o1", "Percent Effect": -1.967}, {"smiles": "Clc1cccc(C(NCc2ncc[nH]2)c2ccccn2)c1", "note": "(stereo unspecified)", "Percent Effect": 3.902}, {"smiles": "Cl.Cl.c1ccc(NCc2cn3c(n2)CNCC3)nc1", "Percent Effect": 6.135}, {"smiles": "Cc1nc(C(=O)N(CC(=O)N(C)C)CC(F)(F)F)c2ccccn12", "Percent Effect": 1.81}, {"smiles": "CN(C)CCN(Cc1ccsc1)C(=O)C1=NNC(=O)CC1", "Percent Effect": -24.72}, {"smiles": "Cc1ccc2c(n1)N(CCn1cccn1)CCN(S(C)(=O)=O)C2.O=C(O)C(F)(F)F", "Percent Effect": 91.26}, {"smiles": "c1coc(-c2nnc(CN3CCCC3Cn3cncn3)o2)c1", "note": "(stereo unspecified)", "Percent Effect": 82.67}, {"smiles": "CC1CCN(S(=O)(=O)N2Cc3ccccc3C[C@H]2C(N)=O)CC1", "Percent Effect": 91.1}, {"smiles": "Cc1ccccc1CC1(CO)CCCN(c2ncccc2C#N)C1", "note": "(stereo unspecified)", "Percent Effect": 0.9317}, {"smiles": "Cc1nc(CN2C[C@@H]3CN(C(=O)CC(F)(F)F)C[C@@H]3C2=O)cs1", "Percent Effect": -5.241}, {"smiles": "Cc1noc(C)c1CN(C)C(=O)C1CCCN1S(N)(=O)=O", "note": "(stereo unspecified)", "Percent Effect": 1.482}, {"smiles": "CCS(=O)(=O)N1CCC(OCCCc2ccccc2)C1", "note": "(stereo unspecified)", "Percent Effect": -14.61}, {"smiles": "Cc1nc(C(C)C)sc1C(=O)NS(=O)(=O)c1ccc(C#N)cc1", "Percent Effect": -14.12}, {"smiles": "Clc1ccc(-c2c[nH]c([C@@H]3COCCN3)n2)cc1", "Percent Effect": -8.999}, {"smiles": "CCCN(c1ccccc1C(=O)O)S(=O)(=O)c1ccc2ccccc2c1", "Percent Effect": -7.662}, {"smiles": "COCCn1ccnc1C1CCCN(c2cnccn2)C1", "note": "(stereo unspecified)", "Percent Effect": -8.201}, {"smiles": "CN(Cc1csc(-c2ccccc2)n1)C(=O)CCn1ccccc1=O", "Percent Effect": -32.35}, {"smiles": "CC1Cc2ccccc2N1C(=O)Cn1nc(-c2cccs2)ccc1=O", "note": "(stereo unspecified)", "Percent Effect": 148.6}, {"smiles": "O=C(N1CCCC1)N1CCN(c2ccc(Cl)nn2)C(=O)C1", "Percent Effect": 104}, {"smiles": "Cc1noc(CN2CCCC(Cn3nc(C)nc3C)C2)n1", "note": "(stereo unspecified)", "Percent Effect": 104.9}, {"smiles": "CCOCCN1CCN(CC(O)c2cc(Cl)ccc2Cl)CC1", "note": "(stereo unspecified)", "Percent Effect": 18.57}, {"smiles": "Cc1ccoc1CNC(C)c1nnc2n1CCCC2", "note": "(stereo unspecified)", "Percent Effect": -17.53}, {"smiles": "CN(C)CC(=O)N1Cc2cc(-c3cc[nH]n3)ccc2C1c1cnco1", "note": "(stereo unspecified)", "Percent Effect": -12.12}, {"smiles": "COc1cc2c(cc1CNCc1ccnc(-n3cccn3)c1)OC(C)C2.Cl", "note": "(stereo unspecified)", "Percent Effect": -0.5391}, {"smiles": "O=C(Nc1ccc2c(c1)OCO2)N1CCN(CCc2ccccc2)CC1", "Percent Effect": 10.38}, {"smiles": "Cc1ccc(-c2nc(CN3CCOC(c4ccccc4)C3)cs2)o1", "note": "(stereo unspecified)", "Percent Effect": 7.737}, {"smiles": "COc1cccc(CN2CCC(c3nnc(-c4cnc(C)cn4)o3)C2)c1", "note": "(stereo unspecified)", "Percent Effect": 84.16}]}]}
